Compound activity as filed in PubChem BioAssay.
D2 PAM-1: positively modulates the human D2 dopamine receptor allosterically | P14416 | HEK293 T-REx D2, calcium flux, EC20 dopamine potentiation | potentiation, % at 10 µM | actives 0.34% (n = 340,000);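 active means potentiation over 3 SD above the plate norm, cut at about 30% in these data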; further: 0% is about no effect
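Potentiation of an EC20 dopamine calcium response is measured in a force-coupled, tetracycline-inducible Hek293 Trex D2 line. Compound-only kinetic reads over 180 s flag agonists before dopamine addition.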
D2 PAM-2: human D2 receptor positive allosteric modulation; P14416; actives 0.23% (n = 360,000); AID 624464; DiscoveRx D2 beta-arrestin cells, luminescence, 90 min; 100% = 57 uM dopamine signal; potentiation, % (no concentration beside the values); in the data active means potentiation above about 50%; inconclusive means mostly about 30% to 49%
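D2 cells co-treated with compound plus 50 nM dopamine (EC20) for 90 min at 37 deg C to detect potentiation. Beta-arrestin recruitment was read as enzyme-fragment luminescence after 1 h at ambient temperature. Full response was set by 57 uM dopamine.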
D2 ag-1: agonists of human D2 dopamine receptor | P14416 | HEK293 T-REx D2 cells, calcium flux agonist mode | activation, % at 2 µM | actives 0.53% (n = 340,000);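 active means activation over 3 SD above normal in the single-dose calcium agonist read, cut at about 30% in these data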; further: 0% is about no effect
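HEK293 Trex D2 cells, tetracycline-induced, o/n 30 C 5% CO2; no-wash Ca dye, RT 30–90 min; 10-cycle baseline, 23 nl cpd added, kinetic Ca read 180 s; agonist hits = positive Ca response.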
D2 ag-2: activates the human D2 dopamine receptor; activation, % (test concentration not listed); AID 624465; DiscoveRx PathHunter D2 beta-arrestin, luminescence, 90 min; 100% = 57 uM dopamine signal; P14416; actives 0.084% (n = 360,000); in the data active means activation above about 40%; inconclusive means between about 15% and that limit
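DiscoveRx PathHunter D2 beta-arrestin cells (2,100/well) attached overnight, then compound-stimulated 90 min at 37 C in HBSS/10 mM HEPES/0.1% Tween-20 buffer; beta-galactosidase complementation read by luminescence after 1 h at ambient temperature. Dopamine 57 uM final (EC100) as control.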
D2 antagonist: D2 dopamine receptor (human) antagonism; P14416; HEK293 TREx D2 cells, calcium flux, dopamine EC80; inhibition, % at 10 µM; actives 2% (n = 340,000); in the data active means inhibition above about 30%; inactive means below that, where a call was filed; further: 0% is about no effect
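HEK293 T-REx D2 cells, tet-induced, calcium dye no-wash. Cpd pintool add, 180 s kinetic, then EC80 DA, 180 s kinetic. Ca flux read.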
D3 arrestin ag: confirmation of human D3 dopamine receptor agonists, beta-arrestin | shares compounds with D2 ag-1 | DiscoveRx D3 beta-arrestin cells, luminescence, 90 min | Potency, µM (series often up to 76.9 µM), for the others: top-dose activation, actives largely listed as activators | actives 4% (n = 2,300) | AID 720506;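 further: potency means the concentration at half of the fitted maximal effect; 100% = dopamine control response; nearly all actives have a fitted effect of over 70% in size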
Target sequence (P35462 whole entry, looked up): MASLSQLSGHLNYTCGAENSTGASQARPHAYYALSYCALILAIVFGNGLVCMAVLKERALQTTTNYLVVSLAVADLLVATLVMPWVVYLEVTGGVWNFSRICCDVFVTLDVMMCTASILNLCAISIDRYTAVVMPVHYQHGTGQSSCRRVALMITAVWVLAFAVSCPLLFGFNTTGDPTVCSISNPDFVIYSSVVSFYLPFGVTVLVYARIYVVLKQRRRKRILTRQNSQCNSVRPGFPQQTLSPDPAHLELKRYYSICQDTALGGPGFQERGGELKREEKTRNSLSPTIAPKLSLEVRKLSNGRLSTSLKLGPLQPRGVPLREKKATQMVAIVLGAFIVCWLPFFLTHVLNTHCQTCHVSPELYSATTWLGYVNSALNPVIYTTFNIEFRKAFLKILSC
D2 ag-3: activates human D2 dopamine receptor in D3 counterscreen. shares compounds with D2 ag-1. Potency, µM (top dose mostly 76.9 µM), for inactives: at the top dose activation, hits mostly activators. actives 5.9% (n = 2,300). DiscoveRx PathHunter D2 beta-arrestin, luminescence, 90 min; response scale: percent relative to full dopamine signal; further: potency means the concentration at half of the fitted maximal effect; % of control where 0% means no effect; nearly all actives have a fitted effect of over 70% in size
* = called active by the depositor; ? = inconclusive; . = no result shown. A selection: hits, their analogues and other compounds. The true share with any hit is near 2.4%. Unless noted, the call rests on the fitted dose curve; in most records, active means well fitted activation curve with a large enough effect; inconclusive means small, poorly fitted or top-dose-only effect; inactive means flat fitted curve, though single readings scatter.

SMILES	D2 PAM-1	D2 PAM-2	D2 ag-1	D2 ag-2	D2 antagonist	D3 arrestin ag	D2 ag-3
CC(CCCCCCCCC(=O)O)N(CCO)C(=O)OC(C)(C)C (configuration not stated)	7	-6	0	-4	-2	-2%	-3%
COc1ccc(C2(NC(C)=O)CCN(C(=O)CCC(=O)O)CC2)cc1	-11	-1	51*	0	-1	-7%	-2%
Oc1cc2c(cc1CN1CCN(c3ncccn3)CC1)OCO2	-27	?	86*	96*	83*	?	0.56µM*
O=C(CCc1nc2ccccc2c(=O)[nH]1)Nc1ccc(F)cc1	-4	-21	-1	-1	16	.	.
Cc1cc(=O)n(CC(=O)N2CCCc3ccccc32)c2c1c(C)nn2-c1cccc(F)c1	7	.	.	.	.	.	.
Cc1nn2c(=O)cc(CN(C)c3ccccc3)nc2s1	11	.	.	.	.	.	.
CC(C)(CNC(=O)c1ccc(Br)o1)N1CCOCC1	8	-17	0	-2	7	.	.
OC(CNCC1COc2ccccc2O1)COc1ccccc1F (configuration not stated)	-36	-16	78*	0	96*	17%	10%
Cc1cccc(C(=O)O/N=C(\N)c2cccc([N+](=O)[O-])c2)c1	0	20	1	15	-2	.	.
CCC1CCCCN1C(=O)COc1cc(=O)n(C)c2ccccc12 (configuration not stated)	-5	0	1	-2	-16	.	.
Cc1onc(-c2ccccc2)c1C(=O)NNC(=S)NC(=O)/C=C/c1ccccc1	-7	-42	31*	-13	-16	-29%	-10%
CCCCNC(=S)N(C)/N=C/c1c(F)cccc1F	7	-2	1	0	6	.	.
O=C(CCN1C(=O)COc2ccccc21)NCCN1CCN(c2ccccc2F)CC1	-24	-27	36*	2	45*	-5%	1%
CCOc1ccccc1N1CCN(Cc2cccc(OC)c2O)CC1	-5	-2	45*	13	68*	-12%	29%
CCOC(=O)N1CCC(NC(=O)c2ccc(CS(=O)c3ccc(Cl)cc3)o2)CC1 (configuration not stated)	0	1	1	0	8	.	.
O=C(Nc1nnc(SCc2ccc(F)cc2)s1)C1CC(=O)N(c2ccc3c(c2)OCCO3)C1 (configuration not stated)	-27	-2	43*	-2	-8	8%	-4%
CCOc1ccc(CNC(=O)CCn2c(=O)c3cccn3c3ccc(F)cc32)cc1	.	.	1	.	.	.	.
CC(=O)N1c2ccc(S(=O)(=O)N3CCC(C(=O)Nc4ncccc4C)CC3)cc2CC1C (configuration not stated)	-8	-5	27	1	5	-8%	-5%
Cc1cccc(C)c1OC(=O)C(c1ccccc1)c1ccccc1	10	1	0	-3	-10	.	.
COc1ccc(Br)cc1CNC(=O)Cn1nc(C)n2c(cc3cc(F)ccc32)c1=O	2	.	0	.	.	.	.
O=C(CCCCCNC(=O)c1ccccc1Br)N=Nc1c(O)[nH]c2ccccc12	7	-7	28	6	5	-2%	5%
CCOC(=O)C1CCN(c2nc3c(S(=O)(=O)c4ccccc4)nnn3c3ccc(Cl)cc23)CC1	0	.	2	.	.	.	.
CCS(=O)(=O)N1CC(=O)N(c2ccc(Cl)cc2C)C(C)(C(=O)NC2CCCCCC2)C1 (configuration not stated)	-13	.	0	.	.	.	.
Cc1ccccc1NC(=O)Nc1nnc(N2CCCCCC2)s1	-3	.	4	.	.	.	.
O=C(NCCCN1CCN(c2ccccc2F)CC1)C1CC(=O)N(C2CCCC2)C1 (configuration not stated)	-18	-2	78*	6	84*	?	?
SMILES	D2 PAM-1	D2 PAM-2	D2 ag-1	D2 ag-2	D2 antagonist	D3 arrestin ag	D2 ag-3
CC(=O)Nc1cccc(C(=O)OCc2csc(CC(=O)Nc3ccccc3C)n2)c1	-3	0	0	-1	3	1%	2%
COc1ccc(NC(=O)CSCC(=O)Nc2ccc(S(=O)(=O)N3CCOCC3)cc2)cc1	-4	0	0	2	4	1%	4%
CC(=O)Nc1ccc(NC(=O)CCn2cnnn2)cc1	1	2	1	1	-23	.	.
Clc1cccc(Cl)c1CN1CCN(c2ncccn2)CC1	-17	2	55*	?	46*	11%	?
COc1ccc(S(=O)(=O)c2c(Nc3ccc(F)cc3)sc(C(=O)c3ccc(C)cc3C)c2N)cc1	6	.	2	.	.	.	.
O=C(c1ccc(Cl)c(S(=O)(=O)N2CCCCC2)c1)N1CCCC(C(F)(F)F)C1 (configuration not stated)	-6	-1	0	3	22	0%	0%
CCn1c(SCC(=O)Nc2ccc(C(C)=O)cc2)nc2ccccc21	2	-7	0	1	19	.	.
CC1CCN(c2nc(-c3ccccc3)cc(C(F)(F)F)n2)CC1	4	10	0	-1	5	.	.
Cc1ccc(O)c(NC(=O)CSc2n[nH]c(C)c2[N+](=O)[O-])c1	.	6	.	14	.	.	.
O=C(CSC1=NS(=O)(=O)c2cc(Cl)ccc2N1)NCCc1ccccc1	-20	8	41*	2	21	8%	6%
CC(OC(=O)c1ccc(-n2cnnn2)cc1)C(=O)Nc1ccc(F)c(F)c1F (configuration not stated)	6	5	0	-2	18	-5%	-3%
COc1ccc([C@H]2CC(=O)C=C(c3ccc4c5c(cccc35)CC4)C2)cc1	0	-5	0	-2	-8	-9%	-6%
Cc1ccc(C)c(C(=O)CSc2nc3cc(C(=O)NC4CCCC4)ccc3c(=O)n2CC2CCCO2)c1 (configuration not stated)	9	.	0	.	.	.	.
CCOc1ccc(C(=O)NCCn2cc(SCC(=O)Nc3ccccc3)c3ccccc32)cc1	17	.	2	.	.	.	.
O=C(NC1CCCCC1)c1cc(-c2ccccc2Cl)on1	0	-7	0	-4	2	.	.
Cc1ccc(-c2c(C)n3c4c(=O)n(C)c(=O)n(C)c4nc3n2CCCO)cc1	11	.	0	.	.	.	.
CCN(CC)c1ccc(-c2nc(-c3ccccc3C)no2)cc1[N+](=O)[O-]	3	.	2	.	.	.	.
COC(=O)c1[nH]c2cc(OC)ccc2c1NC(=O)CCN1CCN(c2cccc(C)c2C)CC1	-8	-11	1	-1	57*	8%	-1%
O=C(NCC(c1ccco1)N1CCN(c2ccccc2F)CC1)c1cccs1 (configuration not stated)	9	4	-1	?	-30	.	.
O=S(=O)(NCCc1csc(-c2cccnc2)n1)c1cc(F)ccc1F	1	-6	-1	2	39*	1%	2%
